# Screening results: PubChem BioAssay, National Center for Advancing Translational Sciences (NCATS)
# Most compounds without a hit are left out; they make up all but 11% or so of the library.
# AmpC detergent: qHTS Inhibitors of AmpC Beta-Lactamase (assay with detergent); P00811; AmpC hydrolysis of nitrocefin, absorbance 480 nm, 0.01% Triton; Potency, µM (series often up to 114 µM), inactives show at the highest dose activity change, negative = inhibition, actives largely listed as inhibitors; actives 0.041% (n = 370,000); AID 485294, 2010;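 note: 0% = no-compound wells and -100% = no-enzyme wells; nearly all actives have a fitted effect of over 25% in size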
# Target sequence (P00811 whole entry, looked up): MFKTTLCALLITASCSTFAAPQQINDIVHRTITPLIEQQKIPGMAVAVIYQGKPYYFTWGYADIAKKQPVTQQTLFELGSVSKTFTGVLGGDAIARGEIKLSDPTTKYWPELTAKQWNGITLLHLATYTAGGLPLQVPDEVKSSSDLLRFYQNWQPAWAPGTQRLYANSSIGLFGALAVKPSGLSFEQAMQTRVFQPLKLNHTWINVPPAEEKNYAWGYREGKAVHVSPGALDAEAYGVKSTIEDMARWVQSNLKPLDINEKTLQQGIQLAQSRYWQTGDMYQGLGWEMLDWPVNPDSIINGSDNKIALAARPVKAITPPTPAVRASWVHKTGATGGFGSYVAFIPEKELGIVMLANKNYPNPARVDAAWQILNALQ
#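 20 mM phosphate pH 7.0 + 0.01% (detergent screen) or 0.0001% Triton X-100; 5.3 nM AmpC reagent; cpd preinc 15 min RT; nitrocefin (800 uM stock) to start; A480 q20 s × 4 min; Activity was normalised to no-enzyme and no-compound control wells.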
# Pf growth 96h: Primary qHTS for delayed death inhibitors of the malarial parasite plastid, 96 hour incubation | P. falciparum luciferase reporter growth, 96 h | Potency, µM (doses to about 28.7 µM), for the others: at the highest dose activity change, negative = inhibition, hits mostly inhibitors | actives 6.9% (n = 320,000) | AID 504834, 2011
#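 Cell-based qHTS: luciferase-tagged P. falciparum in erythrocytes (2% hematocrit, 0.05% parasitemia final) incubated with compounds for 96 hours, 37 C, 5% CO2; luciferase detection reagent then added and luminescence measured.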
# HCV inhibitor: qHTS Assay for Inhibitors of Hepatitis C Virus (HCV) | Huh7.5.1 HCVcc-Cre infection, luciferase reporter, 44 h | Potency, µM (series often up to 41.8 µM), without a hit: top-dose activity change, negative = inhibition, usual class: inhibitors | actives 3.4% (n = 340,000) | AID 651820, 2012
#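 Cells seeded at 1,000/well and cultured 4 h, then compounds added followed by HCVcc-Cre virus (~0.5 moi). After 44 h further culture, luciferase substrate was added, plates held 15 min at room temperature, and luminescence read for 15 sec.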
# AMA1 RON2 block: qHTS for Inhibitors of AMA1-RON; Towards Development of Antimalarial Drug Lead: Primary Screen; AID 720542, 2013; AlphaScreen AMA1-biotinylated RON2 peptide binding; actives 0.2% (n = 360,000); Plasmodium falciparum AMA1 (3D7) - RON2 peptide interaction; Potency, µM (top dose mostly 58.2 µM), inactives show top-dose activity change, negative = inhibition, actives largely listed as inhibitors;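 note: 0% = vehicle wells and -100% = peptide control; nearly all actives have a fitted effect of over 45% in size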
#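 AMA1 (3D7) with his tag at 25 nM final met compounds first, then biotinylated RON2 peptide at 25 nM; detection used donor plus acceptor beads, 10 µg/mL apiece, read by AlphaScreen after 30 min at room temperature.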
# AmpC no deterg: qHTS Inhibitors of AmpC Beta-Lactamase (assay without detergent) | P00811 | AmpC nitrocefin hydrolysis, absorbance 480 nm, 0.0001% Triton | Potency, µM (titrated, usually from 57.1 µM), inactives show at the highest dose activity change, negative = inhibition, hits mostly inhibitors | actives 0.52% (n = 330,000);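 note: plate controls were no compound for no effect and no enzyme for full effect; nearly all actives have a fitted effect of over 20% in size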
#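 20 mM phosphate pH 7.0 + 0.01% (detergent screen) or 0.0001% Triton X-100; 5.3 nM AmpC reagent; cpd preinc 15 min RT; nitrocefin (800 uM stock) to start; A480 q20 s × 4 min; Activity was normalised to no-enzyme and no-compound control wells.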
# Pf growth 48h: Primary qHTS for delayed death inhibitors of the malarial parasite plastid, 48 hour incubation. P. falciparum luciferase growth in erythrocytes, 48 h. Potency, µM (doses to about 28.7 µM), for inactives: top-dose activity change, negative = inhibition, actives largely listed as inhibitors. actives 5.9% (n = 310,000)
#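 Read-out is firefly luciferase luminescence from an integrated reporter in P. falciparum, so falling signal marks reduced parasite growth. Infected erythrocytes were at 2% hematocrit and 0.1% parasitemia (final) in Albumax-supplemented RPMI 1640.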
# The depositor's hits bear a star; u = inconclusive; x = not tested or not shown; [ ] = dose if it differs, or a comment. Calls come from the whole dose curve; as a rule, active = well fitted curve in the direction sought with a large enough effect; inconclusive = small, poorly fitted or top-dose-only effect, or another doubt; inactive = no such curve, though single readings can be large; an effect the other way counts as inactive or inconclusive. Unless noted, % is set by controls: 0 for no effect and ±100 for the full control effect; potency is the fitted concentration of half-maximal effect.
SMILES,AmpC detergent,Pf growth 96h,HCV inhibitor,AMA1 RON2 block,AmpC no deterg,Pf growth 48h
C=C(C)COc1ccc2c3c(c(=O)oc2c1OCC(=C)C)CCC3,1%,u,-17%,57%,-11%,-4%
Cc1ccc(NC2=NC(c3ccc(F)cc3)n3c(nc(C)cc3=O)N2)cc1 (stereo not drawn),2%,u,0%,3%,-27%,u
CCN(CC)C(=O)c1sc(NC(=O)c2cccnc2)c(C(=O)OC)c1C,u,2.9µM*,-25%,10%[11.6 µM],-9%,1%
O=C(CCCCn1c(=O)c2ccccc2n(CC(=O)Nc2ccc(F)cc2F)c1=O)NCc1ccccc1Cl,24%,x,x,x,x,x
CC(=O)N(c1ccc(Cl)cc1)c1nc(C)cc(C)c1C#N,3%,7.4µM*,26%,26%,1%,-3%
CN(C(=O)c1ccccc1C(=O)OCC(=O)c1ccccc1)c1ccccc1,2%,12µM*,1%,45%,-1%,u
O=C(NC1CCCc2ccccc21)C1CCN(c2c3c(nc4ncnn24)CCC3)CC1 (stereo not drawn),-12%,-22%,-5%,0%,-3%,u
COc1ccc(NC(=O)CCC(=O)OCC(=O)c2ccc(Oc3ccc([N+](=O)[O-])cc3)cc2)cc1,u,9.3µM*,-2%,5%,-15%,9%
CCCCOP(=O)(OCCCC)C1(NS(=O)(=O)c2ccccc2)C=CC(=O)c2ccccc21 (stereo not drawn),1%,u,-12%,-22%,-4%,10µM*
CCOc1ccc(NC(=O)Cn2cc(C(=O)c3ccc(C)c(C)c3)c(=O)c3cc(F)ccc32)cc1,6%,x,x,x,x,x
Cc1ccccc1N/N=C/c1c(C)nc2ccccn12,-9%,u,u,-2%,12%,9.3µM*
O=C(Nc1ccccc1N1CCCC1)C1CCN(S(=O)(=O)c2cccc(C(F)(F)F)c2)CC1,u,10µM*,u,-29%,0%,12µM*
COC(=O)c1c(-c2ccc(Cl)cc2)noc1N1CCN(c2ccc(OC)cc2)CC1,11%,x,x,x,x,x
O=C(Nc1nc(-c2ccccc2)cs1)c1ccccc1F,1%,13µM*,-4%,25%,-25%,52%
Cc1cccc(C(=O)N2CCc3cc(CNC(=O)CCc4ccccc4)ccc32)c1,7%,x,x,x,x,x
COc1ccc(N2CCC(CNC(=O)Nc3ccc(Cl)cc3)C2)cc1 (stereo not drawn),3%,-23%,u,u,-55%,-19%
Cc1ccc(C)c(CN2C(=O)c3ccccc3S(=O)(=O)c3ccc(C(=O)N4CCOCC4)cc32)c1,-18%,x,x,x,x,x
Cc1cc(C)n(C(C)CC(=O)Nc2cccc(C#N)c2)n1 (stereo not drawn),-5%,x,x,x,x,x
Cc1ccc2cc3cc(C(=O)N4CCCCC4C)oc3nc2c1 (stereo not drawn),u,45%,u,3%,31%,9.3µM*
CCc1cc2c(cc3c(=O)n(CC(=O)NCCc4ccc(OC)cc4OC)nc(CC)n32)s1,-5%,x,x,x,x,x
COc1ccc(C(CC(=O)N2CCCC(C)C2)c2c(O)cc(OC)cc2OC)cc1 (stereo not drawn),1%,u,-6%,-1%,17%,u
CCS(=O)(=O)c1nc(S(=O)(=O)c2ccc(Cl)cc2)c(NCc2ccc(Cl)cc2)s1,21%,x,x,x,x,x
Cc1ccc(-c2[nH]ncc2CNCCc2cnn(-c3ccccc3)c2)cc1C,-1%,u,u,-2%,22%,13µM*
Cc1cc(C)c(C)c(S(=O)(=O)N2CCN(C(=O)C3CSC4(C)CCC(=O)N34)CC2)c1C (stereo not drawn),0%,u,u,u,15%,10µM*
NC(=O)c1ccsc1NC(=O)COC(=O)COc1ccccc1[N+](=O)[O-],56µM*,24%,6%,17%,-43%,36%
SMILES,AmpC detergent,Pf growth 96h,HCV inhibitor,AMA1 RON2 block,AmpC no deterg,Pf growth 48h
COc1ccc(-c2nc3cnccn3c2NCc2ccccc2)cc1SC1CCCCC1,u,13µM*,10µM*,9%,44%,u
C/C(=N\Nc1ccccn1)c1ccc(OC(F)F)cc1,-1%,57%,8.9µM*,-3%,0%[2.29 µM],5%
COC(=O)C1=C(C)N(Cc2ccccc2)C(=NCCc2cccnc2)N[C@H]1c1ccc(Br)cc1,-14%,41%,2.8µM*,7%,110%,7.4µM*
CC(OC(=O)c1cc(Br)ccc1O)C(=O)NC1(C#N)CCCCC1 (stereo not drawn),-4%,5%,u,-4%,-18%,6%
Cc1ccc(C)c(N2C(=O)CC(Cc3ccccc3)C2=O)c1 (stereo not drawn),-11%,15µM*,17%,20%,-10%,2%
COc1ccc(/C=C2\CCn3c2nc2cc(C(=O)O)ccc2c3=O)cc1O,-15%,13µM*,13%,-2%,-10%,-7%
COc1cc(C(C(=O)NC2CCCC2)N(Cc2ccco2)C(=O)c2snc(C(N)=O)c2N)cc(OC)c1OC (stereo not drawn),0%,10%,-12%,-17%,54%,u
CCOc1cc(/C=C\[N+](=O)[O-])ccc1OCC(=O)Nc1ccccc1C,1%,11%,11µM*,-10%,-10%,5%
Cc1ccc2nc(/N=C(\N)NC(=O)N3c4ccccc4Sc4ccccc43)nc(C)c2c1,-14%,354%,u,-1%,-38%,-18%
O=C1[C@H](Cc2ccccc2)NCC=CC[C@H](c2ccco2)N1Cc1ccccc1,x,x,u,15%,x,x
COc1ccccc1NC(=O)C1=C(C)Nc2nc(-c3ccc(N(C)C)cc3)nn2C1c1ccncc1 (stereo not drawn),-1%,9.3µM*,u,7%,91%,15µM*
CCCCn1c(=O)n(CC2CCC(C(=O)NCCCOC)CC2)c(=O)c2sccc21 (stereo not drawn),21%,x,x,x,x,x
COc1ccc2c(c1)C(=O)CCC2c1ccccc1 (stereo not drawn),-14%,5.2µM*,-3%,35%,-21%,-9%
